Results taken from PubChem BioAssay (NCATS).
Results filed as inconclusive are left out. Values without a mark were called inactive. The call rests on the fitted dose curve; in most records, active means well fitted cell-killing curve with a large enough effect; inconclusive means small, poorly fitted or top-dose-only effect, or effect the other way; inactive means no such curve, though single readings can be large or run the other way.

Test: Cell Viability - LYMP2-005 (AID 967)
Details: LYMP2-005 lymphoblastoid cell viability; series mostly up to 92.2 µM; activity change, negative = viability loss: at the top concentration
Excerpt: NIH Chemical Genomics Center [NCGC]
NIH Molecular Libraries Screening Centers Network [MLSCN]
National Institutes of Environmental Health Sciences [NIEHS]
National Toxicology Program [NTP]
We have developed a 1536-well cell-based assay for quantitative high throughput screening (qHTS) against a number of cell lines to determine in vitro cytotoxicity of small molecules. This particular assay uses a human lymphoblastoid cell line (LYMP2-005) purchased from Coriell Institute for Medical Research.
NCGC Assay Protocol Summary:
The CellTiter-Glo luminescent cell viability assay (Promega) is a homogeneous method to measure the number of viable cells in culture. The end point readout of this assay is based on quantitation of intracellular ATP, an indicator of metabolic activity, using the luciferase reaction. Luciferase catalyzes the oxidation of beetle Luciferin to oxyluciferin and light in the presence of ATP. The luminescent signal is proportional to amount of ATP present.
Using the CellTiter-Glo luminescent cell viability assay, the amount of cellular ATP was measured in the lymphoblastoid cell line with complete culture medium following compound treatment for 24 hours. The assay was performed in opaque white Kalypsys 1536-well plates. In the screen, tetraoctylammonium bromide was used as positive control. Library compounds were measured for their ability to cause acute toxicity in the cell line, as reflected by a decrease in intracellular ATP levels, in a concentration-dependent manner. […] AC50 values were determined from concentration-response data modeled with the standard Hill equation.
qHTS protocol for CellTiter Glo lymphoblastoid cellular assay
[Step] [Parameter] [Value] [Description]
1. Reagent; 5 uL; 2500 lymphoblastoid cells/well
2. Time; 5 hr; 37 C incubation
4. Controls; 23 nL; Tetraoctylammonium bromide 6.4pM to 92 uM
5. Time; 24 hr; 37 C incubation
6. Reagent; 5 uL; CellTiter Glo reagent
7. Time; 30 min; Room Temperature
8. Detection; Luminescence; Viewlux plate reader
Keywords: cell viability, cytotoxicity, lymphoblastoid cell line, luminescence, NTPHTS, NTPHTS_NCGC, NIEHS, DSSTox, MLSMR, MLSCN, NIH Roadmap, qHTS, NCGC

Row | Compound | activity change, negative = viability loss [%]
1 | O=Cc1ccccc1 | -1.75
2 | CCOC(=O)c1ccccc1N | 21.9
3 | COC(=O)c1ccccc1C(=O)OC | 15.8
4 | CCOc1cc(C=O)ccc1O | 5.17
5 | c1ccc(Nc2ccc3ccccc3c2)cc1 | -6.47
6 | Oc1ccccc1Cl | 13.9
7 | c1ccc2c(c1)-c1cccc3cccc-2c13 | 11.1
8 | CC(=O)[C@H]1CC[C@H]2[C@@H]3CCC4=CC(=O)CC[C@]4(C)[C@H]3CC[C@]12C | -26.2
9 | CC(C)COC(=O)c1ccccc1C(=O)OCC(C)C | 5.11
10 | CC(=O)/C=C/c1ccccc1 | -42.9
11 | COC1=CC(=O)OC(CCc2ccc3c(c2)OCO3)C1 (stereo not drawn) | -32.8
12 | Cc1ccccc1O | 8.78
13 | Oc1c(Cl)c(Cl)c(Cl)c(Cl)c1Cl | 5.79
